This is part of a sample that, as a whole, favours compounds with a hit. Of some 79,000 tested, about 15% had one in any assay. Active and inactive are the calls of the source. Cut-off read from the data, not from the text of the source: active = growth inhibition above about 70%; inactive = the rest. Where a SMILES comes first, the peptide text is derived from it. Bridges are numbered along the chain shown (N, C = ends). Roman numbers before positions name the chains, in order. [ ]: non-standard residue; d: D form. The star is where a group is joined. Phe(4-NO2) = N[CH](Cc1ccc([N+](=O)[O-])cc1)C(=O)O; Boc = CC(C)(C)OC(=O)*; OtBu = CC(C)(C)O*
Key:
[1] = NCI Yeast Anticancer Drug Screen. Data for the rad50 strain (AID 155);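 note: 0% = growth of vehicle-only cultures of the same strain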; details: S. cerevisiae rad50 strain growth inhibition; at 50.0 µM; stronger effect = higher value
Procedure, shortened: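 Inhibition values express reduced yeast growth in compound-treated cultures relative to vehicle-treated controls.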

[2] = NCI Yeast Anticancer Drug Screen. Data for the mec2-1 strain (AID 157); details: S. cerevisiae mec2-1 strain, at 50.0 µM, stronger effect = higher value
Procedure, shortened: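 Test agents were screened against the mec2-1 yeast strain, with defined DNA repair or cell cycle alteration. Growth was scored as inhibition against vehicle-only controls.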

[3] = NCI Yeast Anticancer Drug Screen. Data for the sgs1 mgt1 strain (AID 161);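 note: 0% = growth of cultures given vehicle only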; details: S. cerevisiae sgs1 mgt1 strain, at 50.0 µM, stronger effect = higher value
Procedure, shortened: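 Read-out: growth inhibition vs vehicle controls. Cells: mutant yeast strain deficient in DNA damage repair.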

[4] = NCI Yeast Anticancer Drug Screen. Data for the cln2 rad14 strain (AID 165);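 note: 0% = growth equal to vehicle treated cultures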; details: S. cerevisiae cln2 rad14 strain, at 50.0 µM, stronger effect = higher value
Procedure, shortened: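 Growth of compound-exposed yeast (cln2 rad14 genotype) measured and expressed as inhibition relative to vehicle.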

[5] = NCI Yeast Anticancer Drug Screen. Data for the bub3 strain (AID 167); details: S. cerevisiae bub3 mutant strain, at 50.0 µM, stronger effect = higher value
Procedure, shortened: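 Steps: expose the mutant yeast strain to compound; grow alongside vehicle-treated cultures; measure growth; express inhibition against the vehicle cultures.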

[6] = NCI Yeast Anticancer Drug Screen. Data for the mlh1 rad18 strain (AID 175); details: S. cerevisiae mlh1 rad18 strain growth inhibition; at 50.0 µM; stronger effect = higher value
Procedure, shortened: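 In this whole-cell yeast screen, a strain with altered DNA damage repair is challenged with compound, and its growth is measured against matched vehicle-treated controls.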

Measured: growth inhibition

CC(=O)OCC1OC(n2ccc(=O)[nH]c2=O)CC1N=[N+]=[N-] (stereo not given)
inactive: [1] -25.1% | [2] 8.7% | [3] 1.05% | [4] -48.3% | [5] 13.3% | [6] 0.35%

CC1OS(=O)OC1C (stereo not given)
inactive: [1] -20.9% | [2] -23.6% | [3] -2.4% | [4] -21.7% | [5] -8.45% | [6] -0.4%

CCCCOCCOCCOC(=O)C(C)O (stereo not given)
inactive: [1] -5.6% | [2] -4.7% | [3] -3.95% | [4] 5.1% | [5] -7.25% | [6] -14%

COc1cccc(-c2nc3ccccc3c(=O)[nH]2)c1OC
inactive: [1] 33.2% | [2] -16.6% | [3] 10.1% | [4] 18.1% | [5] 16.5% | [6] 19.9%

O=C(O)/C=C/C=C/c1ccccc1
inactive: [1] 8.9% | [2] 8.95% | [3] 49.9% | [4] -2.7% | [5] 16.4% | [6] 32.8%

Cc1ccc(S(=O)(=O)OCCN(CCO)c2cn(C(c3ccccc3)(c3ccccc3)c3ccccc3)c(=O)n(C(c3ccccc3)(c3ccccc3)c3ccccc3)c2=O)cc1
inactive: [1] -2.1% | [2] 17.8% | [3] 3.7% | [4] -6.8% | [5] -4.3% | [6] 24.3%

c1ccc(COC[C@H]2O[C@@H](c3ccccc3)C[C@@H](OCc3ccccc3)C2OCc2ccccc2)cc1 (stereo not given in full)
inactive: [1] -20.3% | [2] -11.6% | [3] -1.95% | [4] -0.45% | [5] -11.6% | [6] 5.4%

C=C[Si](Cl)(Cl)c1ccccc1
inactive: [1] 15.9% | [2] -2.45% | [3] 1.65% | [4] -0.15% | [5] 6.5% | [6] 11.2%

C=CCOc1ccc(N)c([N+](=O)[O-])c1
inactive: [1] 42.1% | [2] 41.5% | [3] 23.3% | [4] 14.1% | [5] 36.7% | [6] 2.85%

CC1(C)SC(C)(C)C1=O
inactive: [1] -13.6% | [2] -7.35% | [3] -0.6% | [4] -36.8% | [5] 2.05% | [6] -5.15%

CC1=C(C[Si](C)(C)C)CC(CO[Si](C)(C)C(C)(C)C)C2C(=O)N(C(=O)c3ccccc3)C(Cc3ccccc3)C12 (stereo not given)
inactive: [1] 21.6% | [2] 5.7% | [3] 2.05% | [4] -4.25% | [5] -3.95% | [6] 23.4%

CCCC(=O)Nc1ccccc1OC
inactive: [1] 12.8% | [2] 12.7% | [3] 9.2% | [4] 11.9% | [5] 24.4% | [6] -0.75%

N#CC1=C(N)N(c2ccccc2)C(c2ccco2)C1(C#N)C#N (stereo not given)
inactive: [1] 4.85% | [2] 13.3% | [3] 9.85% | [4] 3.35% | [5] -13.7% | [6] 6.25%

CN(NC(=O)c1ccccc1)C(=O)c1ccccc1
inactive: [1] 15.6% | [2] 7.4% | [3] 11.6% | [4] -15% | [5] 6.05% | [6] 3.75%

CCCCCCCCC(C)(C)O
inactive: [1] -3.15% | [2] -3.55% | [3] -1.25% | [4] 3.05% | [5] 5.65% | [6] -4.45%

Cc1ccc2c(c1)[nH]c1ccccc12
inactive: [1] 15.3% | [2] 13.7% | [3] 26.2% | [4] -14.2% | [5] 22.6% | [6] 23.9%

CCOC(=O)C(=O)C(/C(=N/N(C)C)C(=O)Nc1ccc(C)cc1C)c1nc2ccccc2[nH]c1=O (stereo not given)
inactive: [1] -21.7% | [2] -22.1% | [3] 3.8% | [4] 11.7% | [5] 1% | [6] 12.5%

CC1/C(=N/Nc2ccc([N+](=O)[O-])cc2)CC2C3(C)CCC2(C(C)C(=O)O)C(=O)C13 (stereo not given)
active: [1] 78% | [3] 83.5% | [6] 88.7%
inactive: [2] 33.4% | [4] 45.7% | [5] 44.8%

CC1CN(C(=O)C2CCCN(CCc3ccccc3)C2)CC(C)O1 (stereo not given)
inactive: [1] 25.4% | [2] 2.65% | [3] 52.7% | [4] 14.8% | [5] 2% | [6] 22.7%

Nc1ncnc2c1nnn2CC(O)CO (stereo not given)
inactive: [1] -36% | [2] -19.2% | [3] -17.4% | [4] -25.5% | [5] -2.9% | [6] 5.2%

CC(C)CC(NC(=O)C(N)CSSCC(N)C(=O)NC(CC(C)C)C(=O)O)C(=O)O (stereo not drawn) (I: H-Cys-Leu-OH / II: H-Cys-Leu-OH; disulfide I:1-II:1; configuration not given here)
inactive: [1] -10.6% | [2] -6.85% | [3] -9.8% | [4] -23.1% | [5] -1.25% | [6] -6.9%

NC(=O)/C(=C(/O)C(=O)O)c1ccnc2ccccc12
inactive: [1] 4.85% | [2] -4.8% | [3] 7.35% | [4] -41% | [5] -4.2% | [6] -2.15%

C[n+]1c(C2(O)CCCCCCCCCCC2)sc2ccccc21
inactive: [1] 3.8% | [2] 10.1% | [3] 1.5% | [4] -11.3% | [5] 1.4% | [6] 34.4%

Cc1ccc(NC(=O)OCC2CC3C=CC2C3)cc1 (stereo not given)
active: [1] 95.5% | [2] 98.8% | [3] 99% | [4] 96.3% | [5] 95.2% | [6] 97.7%

O=S(=O)(/N=c1/ccc(NS(=O)(=O)c2ccccc2)cn1O)c1ccccc1
inactive: [1] 25.5% | [2] 3.8% | [3] 18.1% | [4] -23% | [5] 10.6% | [6] 14.6%

COC1(OC)CC2C(=O)N(Cc3ccccc3)C1C(S(=O)(=O)c1ccccc1)C2S(=O)(=O)c1ccccc1 (stereo not given)
inactive: [1] 27.6% | [2] 29.5% | [3] 45.5% | [4] -31.7% | [5] 50.2% | [6] 64.8%

CCCOC(=O)/C=C(\Cl)C(=O)OCCC
inactive: [1] -0.95% | [2] 4.15% | [3] 0.65% | [4] -23.2% | [5] -45.6% | [6] -5.8%

COc1ccc2c(c1)C1(C)CCCC(C)C1=CC2=O (stereo not given)
active: [1] 84% | [2] 78.3% | [3] 82.8% | [5] 87.8% | [6] 85%
inactive: [4] 28.1%

COC(=O)NC1C(C)OC(OC2C/C=C(/C)C3C=CC4C(OC5CC(OC6CCC(OC7CC(O)C(OC8CCC(O)C(C)O8)C(C)O7)C(C)O6)C(OC(C)=O)C(C)O5)C(C)CC(C)C4C3(C)/C(O)=C3/C(=O)OC4(CC(C=O)=CC(O)C4/C=C\2C)C3=O)CC1(C)[N+](=O)[O-] (stereo not given)
inactive: [1] 21.1% | [2] 20.9% | [3] 22.2% | [4] 25.6% | [5] 22.9% | [6] -38%

CCN(CC)CCN(N)CCN(CC)CC
inactive: [1] 20.6% | [2] -24.8% | [3] -1.2% | [4] -1.5% | [5] -44.2% | [6] -17.2%

Nc1ccc(C2SCC(=O)N2NS(=O)(=O)c2cccc(C(=O)O)c2)cc1 (stereo not given)
inactive: [1] -21.3% | [2] -24.1% | [3] 6.8% | [4] 0.8% | [5] -46.2% | [6] -54.5%

O=C1c2cccc([N+](=O)[O-])c2C(=O)N1c1ncn[nH]1
inactive: [1] -5.9% | [2] -2.15% | [3] -21.9% | [4] -6.8% | [5] -43.4% | [6] 0.15%

CSc1nc2c(c(O)c(C)c(=O)n2C2OCC(OC(C)=O)C(OC(C)=O)C2OC(C)=O)c(=O)n1C (stereo not given)
inactive: [1] 10.6% | [2] -26.5% | [3] -15.7% | [4] 2.9% | [5] 2.2% | [6] -1.3%

CCCCCC(C(C)=O)C(C)=O
inactive: [1] -17.5% | [2] -19.6% | [3] -15.1% | [4] 0.45% | [5] -15.8% | [6] -15.6%

CC(=O)c1cccc(OCC(O)CN2CCN(c3ccc(C)cc3)CC2)c1 (stereo not given)
inactive: [1] -12.3% | [2] 3.95% | [3] 4.1% | [4] -8.9% | [5] 3.15% | [6] -2.25%

CC12CCC3c4ccc(O)cc4CCC3C1CC(OC1OC(C(=O)O)C(O)C(O)C1O)C2O (stereo not given)
inactive: [1] 31.6% | [2] 5.9% | [3] 13.5% | [4] 2.4% | [5] 2.4% | [6] 22.2%

CCOC(=O)Cn1c(=O)c2nc(SC)sc2n(CC)c1=S
inactive: [1] -21.8% | [2] 21.1% | [3] -1.15% | [4] -6.55% | [5] 9.45% | [6] 4%

Cc1ccc(NC(=S)NCCc2ccccn2)cc1C
inactive: [1] 29.2% | [2] 13.8% | [3] 28.9% | [4] 1.45% | [5] 21.3% | [6] 21.6%

COC(=O)c1nc(=S)[nH]c(C(=O)OC)c1C(=O)c1ccc(OC)cc1
inactive: [1] -31.9% | [2] -17.6% | [3] -10.2% | [4] -7.9% | [5] -30.4% | [6] 1.2%

CC(=O)NC(CCC(=O)OC(C)(C)C)C(=O)NC(CCC(=O)OC(C)(C)C)C(=O)NC(Cc1ccc([N+](=O)[O-])cc1)C(=O)NC(CCCCNC(=O)OC(C)(C)C)C(=O)NC(CCCCNC(=O)OC(C)(C)C)C(=O)NCC(=O)O (stereo not given) (Ac-E(OtBu)E(OtBu)[Phe(4-NO2)]K(Boc)K(Boc)G-OH; configuration not given here)
inactive: [1] -31.4% | [2] -19.4% | [3] -22.6% | [4] 13.4% | [5] -8.2% | [6] -27.3%

Reference: PubChem BioAssay (NCI)
